VACV mCherry inh: vaccinia inhibition (mCherry reporter). Potency, µM (top dose mostly 36.5 µM), actives largely listed as inhibitors. AID 720579. actives 0.63% (n = 310,000). Vaccinia virus mCherry reporter infection, fluorescence; calls by dose curve; tested in A549 cells; also: nearly all actives have a fitted effect of over 35% in size
Lassa entry inh: Lassa virus entry inhibition; AID 540256; actives 1.2% (n = 300,000); Potency, µM (top dose mostly 37.9 µM), actives largely listed as inhibitors; Lassa virus pseudotype entry inhibition, cell reporter; calls by dose curve; tested in HEK293 cells; also: nearly all actives have a fitted effect of over 50% in size
VACV Venus inh: inhibitors of vaccinia virus (Venus reporter); Vaccinia virus Venus reporter expression, fluorescence; Potency, µM (doses to about 36.5 µM), hits mostly inhibitors; AID 720580; actives 0.46% (n = 330,000); calls by dose curve; tested in A549 cells; also: nearly all actives have a fitted effect of over 30% in size
HCV inhibitor: blocks hepatitis C virus; Huh7.5.1 HCVcc-Cre infection, luciferase reporter, 44 h; Potency, µM (top dose mostly 41.8 µM), actives largely listed as inhibitors; actives 3.4% (n = 340,000)
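Infectious HCV cell culture screen: compound-treated cells (1,000/well, pre-plated 4 h) are infected with HCVcc-Cre at roughly 0.5 moi and grown 44 h. Infection is quantified by luciferase signal after 15 min substrate incubation at room temperature.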
MARV entry inh: blocks Marburg virus binding to or entry into cells. Marburg virus pseudotyped entry inhibition, cell reporter. Potency, µM (series often up to 37.8 µM), actives largely listed as inhibitors. actives 1.8% (n = 300,000). AID 540276; calls by dose curve; tested in HEK293 cells
FMDV antiviral: foot and mouth disease virus antiviral activity | FMDV antiviral cell-based qHTS | Potency, µM (highest dose often 57.9 µM), usual class: inhibitors | actives 1.2% (n = 410,000) | AID 1159524; calls by dose curve; tested in HEK293T cells; also: read-out not given here; nearly all actives have a fitted effect of over 45% in size
HCV inh confirm: HCV inhibition, cherry-pick confirmation; shares compounds with HCV inhibitor; HCVcc-Cre infectious virus cell assay, luciferase, inhibition; Potency, µM (series often up to 41.8 µM), hits mostly inhibitors; actives 78% (n = 640); AID 720575; also: nearly all actives have a fitted effect of over 80% in size
HCV host tox: toxic to HCV host cells, flagging false HCV inhibitors; shares compounds with HCV inhibitor; HCV host cell line cytotoxicity counterscreen; Potency, µM (doses to about 41.8 µM), most hits filed as inhibitors; actives 22% (n = 640);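 also: 44 h compound exposure; nearly all actives have a fitted effect of over 55% in size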
A number is an active result; [ ] = dose if it differs, or a comment. In the library only some 5.3% were active in any assay of this set; here they are far more common. Unless noted, calls follow the shape of the dose curve; as a rule, active = well fitted curve in the direction sought with a large enough effect; inconclusive = small, poorly fitted or top-dose-only effect, or another doubt; inactive = no such curve, though single readings can be large; an effect the other way counts as inactive or inconclusive.

What do the screens show for `Cc1cccc(Cn2c(O)c(N=NC(=S)Nc3ccccc3F)c3ccccc32)c1`?
Lassa entry inh: inactive; HCV inhibitor: 4µM; MARV entry inh: inconclusive; FMDV antiviral: inactive; HCV inh confirm: 7.9µM; HCV host tox: inconclusive

What do the screens show for `Cc1cc(C)c(CN2CCN(C(=O)Cn3cnc4c(OCc5ccccc5)ncnc43)CC2)c(C)c1`?
VACV mCherry inh: inconclusive; VACV Venus inh: inconclusive; HCV inhibitor: 0.56µM; FMDV antiviral: inconclusive; HCV inh confirm: 2.5µM; HCV host tox: 5.6µM

How did CC(=O)c1c(C)[nH]c(C(=O)Nc2ccc(C)c(S(=O)(=O)N(C)C)c2)c1C do in these assays?
VACV mCherry inh: inactive; Lassa entry inh: inactive; VACV Venus inh: inactive; HCV inhibitor: inconclusive; MARV entry inh: inconclusive; FMDV antiviral: inactive

What do the screens show for `OC(c1ccc2c(c1)CN(Cc1cccn1-c1ncccn1)CCO2)C1CCCCC1` (centres undefined)?
VACV mCherry inh: inactive; VACV Venus inh: inactive; FMDV antiviral: inactive

Results for CC(NC(=O)C1CCOCC1)c1nnc2n1CCN(Cc1ccc3cccnc3c1)CC2 (centres undefined) ?
VACV mCherry inh: inactive; VACV Venus inh: inactive; FMDV antiviral: inactive

Results for CCN(CC)S(=O)(=O)c1ccc2c(c1)C(=NO)c1cc(S(=O)(=O)N(CC)CC)ccc1-2 ?
VACV mCherry inh: 11µM; Lassa entry inh: inconclusive; VACV Venus inh: 13µM; HCV inhibitor: 4.5µM; MARV entry inh: inconclusive; FMDV antiviral: 20µM; HCV inh confirm: 7µM; HCV host tox: inconclusive

How did C#CCN1C(=O)[C@]2(OC[C@@H]3Cc4ccccc4[C@@H]3C=C2C)c2ccccc21 do in these assays?
Lassa entry inh: inactive; MARV entry inh: inactive

What do the screens show for `COc1cc(/C=C/C(=O)Nc2cccc(S(=O)(=O)N3CCOCC3)c2)ccc1OCC#N`?
HCV inhibitor: inconclusive; FMDV antiviral: inconclusive; HCV inh confirm: 2.8µM; HCV host tox: inactive

What do the screens show for `COc1ccc(OC)c(NC(=O)/C=C/c2ccc(S(=O)(=O)N3CCOCC3)cc2)c1`?
VACV mCherry inh: inactive; Lassa entry inh: inactive; VACV Venus inh: inactive; HCV inhibitor: inconclusive; MARV entry inh: inactive; FMDV antiviral: inactive; HCV inh confirm: 11µM; HCV host tox: inconclusive

Results for Cc1nn(-c2ccccc2)c(C)c1NC(=O)COc1ccc2ccccc2c1 ?
Lassa entry inh: inactive; HCV inhibitor: inconclusive; MARV entry inh: inconclusive; FMDV antiviral: inconclusive

How did COc1ccc(/C(O)=C2\C(=O)C(=O)N(c3cc(C)on3)[C@H]2c2ccccc2OC)cc1C do in these assays?
MARV entry inh: inactive

What do the screens show for `COc1ccc(CN2CCN(Cc3ccccc3F)CC2)c(OC)c1`?
VACV mCherry inh: inactive; Lassa entry inh: inactive; VACV Venus inh: inactive; HCV inhibitor: inactive; MARV entry inh: inconclusive; FMDV antiviral: inactive

What do the screens show for `COc1ccc(OC)c(NC(=O)Cc2csc(NC(=O)Nc3ccccc3OC)n2)c1`?
VACV mCherry inh: inactive; Lassa entry inh: inactive; VACV Venus inh: inactive; HCV inhibitor: 8.9µM; MARV entry inh: inconclusive; FMDV antiviral: inconclusive; HCV inh confirm: 10µM; HCV host tox: inactive

What do the screens show for `CN1CCN(CC#CCn2c3ccccc3c3ccccc32)CC1`?
VACV mCherry inh: inconclusive; Lassa entry inh: inconclusive; VACV Venus inh: inactive; HCV inhibitor: 4µM; MARV entry inh: inconclusive; FMDV antiviral: inactive; HCV inh confirm: 7µM; HCV host tox: inactive

Results for O=C(Nc1ccc([N+](=O)[O-])cc1)/C(=C/c1cccc([N+](=O)[O-])c1)NC(=O)C1CCCCC1 ?
VACV mCherry inh: inactive; Lassa entry inh: inactive; VACV Venus inh: inactive; HCV inhibitor: inconclusive; MARV entry inh: inconclusive; HCV inh confirm: 22µM; HCV host tox: inactive

Results for COc1ccc(CCC(C)NC(=O)Cc2ccc(OC)c(OC)c2)c(OC)c1 (centres undefined) ?
HCV inhibitor: 7.1µM; FMDV antiviral: inconclusive; HCV inh confirm: 11µM; HCV host tox: inconclusive

What do the screens show for `Cc1ccc(Nc2c(-c3ccc(N4CCOCC4)cc3)nc3cccc(C)n23)cc1`?
VACV mCherry inh: inactive; Lassa entry inh: inactive; VACV Venus inh: inactive; MARV entry inh: inconclusive; FMDV antiviral: inactive

Results for O=C1c2ccccc2C(=O)N1CCCc1cn(C[C@H]2CC[C@@H]([C@@H]3CC[C@H](Cn4cc(CCCN5C(=O)c6ccccc6C5=O)nn4)O3)O2)nn1 ?
VACV mCherry inh: inactive; VACV Venus inh: inactive; HCV inhibitor: inactive[8.37 µM]; FMDV antiviral: inactive

Results for Cc1nnsc1C(=O)NC1CCCc2c1cnn2-c1ccc(C(C)(C)C)cc1 (centres undefined) ?
HCV inhibitor: 1.6µM; FMDV antiviral: inconclusive; HCV inh confirm: 3.1µM; HCV host tox: 5.6µM

What do the screens show for `N#Cc1c2ccc(O)cc2n2ccccc12`?
VACV mCherry inh: inconclusive; Lassa entry inh: inconclusive; VACV Venus inh: inactive; HCV inhibitor: 7.1µM; MARV entry inh: inconclusive; FMDV antiviral: inactive; HCV inh confirm: 22µM; HCV host tox: inactive

What do the screens show for `C=C[C@@]1(C)CC[C@H](O)[C@H]2C(=O)CCC[C@H]21`?
MARV entry inh: inactive

Results for Cc1ccc(OCC(=O)NN2C(=O)c3ccccc3C2=O)cc1 ?
VACV mCherry inh: inactive; VACV Venus inh: inactive; HCV inhibitor: inactive; FMDV antiviral: inactive

What do the screens show for `Cc1ccc(C(=O)CCNc2ccc(F)c(Cl)c2)o1`?
Lassa entry inh: inactive; HCV inhibitor: 3.2µM; MARV entry inh: inactive; FMDV antiviral: inactive; HCV inh confirm: 2.8µM; HCV host tox: inactive

How did COc1ccccc1N(C)C do in these assays?
VACV mCherry inh: inactive; VACV Venus inh: inactive

Results for O=C(Nc1ccc(F)cc1F)c1ccc(-n2cnc3cccnc32)cc1 ?
VACV mCherry inh: inactive; Lassa entry inh: inactive; VACV Venus inh: inactive; FMDV antiviral: inactive

Results for Cc1cc2[nH]c3c(c[n+](C)c4ccccc34)c2cc1C ?
HCV inhibitor: 5µM; FMDV antiviral: inactive; HCV inh confirm: 16µM; HCV host tox: inconclusive

How did CN(C)c1ncc2ncc(=O)n(C)c2n1 do in these assays?
FMDV antiviral: inactive

What do the screens show for `Cc1nn(-c2ccccc2)c(-n2cccc2)c1C(=O)NCCc1ccc(Cl)cc1`?
VACV mCherry inh: inactive; Lassa entry inh: inactive; VACV Venus inh: inactive; MARV entry inh: inactive; FMDV antiviral: inconclusive

What do the screens show for `CC(C)NS(=O)(=O)c1ccc(NC(=O)Cc2ccsc2)cc1`?
HCV inhibitor: inactive; FMDV antiviral: inactive

How did CCOC(=O)c1c(C)nc2c3ccccc3ccn12 do in these assays?
VACV mCherry inh: inactive; Lassa entry inh: inactive; VACV Venus inh: inactive; HCV inhibitor: 7.1µM; MARV entry inh: inconclusive; FMDV antiviral: inactive; HCV inh confirm: inactive; HCV host tox: inactive

How did CCn1nc(C)c(CNC(=O)c2ccc(OC3CCN(Cc4ccccn4)CC3)cc2)c1C do in these assays?
VACV mCherry inh: inactive; Lassa entry inh: inconclusive; VACV Venus inh: inactive; HCV inhibitor: 1µM; MARV entry inh: inconclusive; FMDV antiviral: inconclusive; HCV inh confirm: 0.56µM; HCV host tox: 1.1µM
